Hit rate of the full screen: of about 310,000 compounds, about 14,000 (4.5%) showed an effect of 50% or more. The effect is printed as a negative number. The sample as a whole holds a higher share of strong results than the screen did.
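Further: peak tail current of the secondary pulse compared with the same well before compound.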

Sequence of human ether-à-go-go-related gene (hERG) potassium channel (Q12809 whole entry, looked up): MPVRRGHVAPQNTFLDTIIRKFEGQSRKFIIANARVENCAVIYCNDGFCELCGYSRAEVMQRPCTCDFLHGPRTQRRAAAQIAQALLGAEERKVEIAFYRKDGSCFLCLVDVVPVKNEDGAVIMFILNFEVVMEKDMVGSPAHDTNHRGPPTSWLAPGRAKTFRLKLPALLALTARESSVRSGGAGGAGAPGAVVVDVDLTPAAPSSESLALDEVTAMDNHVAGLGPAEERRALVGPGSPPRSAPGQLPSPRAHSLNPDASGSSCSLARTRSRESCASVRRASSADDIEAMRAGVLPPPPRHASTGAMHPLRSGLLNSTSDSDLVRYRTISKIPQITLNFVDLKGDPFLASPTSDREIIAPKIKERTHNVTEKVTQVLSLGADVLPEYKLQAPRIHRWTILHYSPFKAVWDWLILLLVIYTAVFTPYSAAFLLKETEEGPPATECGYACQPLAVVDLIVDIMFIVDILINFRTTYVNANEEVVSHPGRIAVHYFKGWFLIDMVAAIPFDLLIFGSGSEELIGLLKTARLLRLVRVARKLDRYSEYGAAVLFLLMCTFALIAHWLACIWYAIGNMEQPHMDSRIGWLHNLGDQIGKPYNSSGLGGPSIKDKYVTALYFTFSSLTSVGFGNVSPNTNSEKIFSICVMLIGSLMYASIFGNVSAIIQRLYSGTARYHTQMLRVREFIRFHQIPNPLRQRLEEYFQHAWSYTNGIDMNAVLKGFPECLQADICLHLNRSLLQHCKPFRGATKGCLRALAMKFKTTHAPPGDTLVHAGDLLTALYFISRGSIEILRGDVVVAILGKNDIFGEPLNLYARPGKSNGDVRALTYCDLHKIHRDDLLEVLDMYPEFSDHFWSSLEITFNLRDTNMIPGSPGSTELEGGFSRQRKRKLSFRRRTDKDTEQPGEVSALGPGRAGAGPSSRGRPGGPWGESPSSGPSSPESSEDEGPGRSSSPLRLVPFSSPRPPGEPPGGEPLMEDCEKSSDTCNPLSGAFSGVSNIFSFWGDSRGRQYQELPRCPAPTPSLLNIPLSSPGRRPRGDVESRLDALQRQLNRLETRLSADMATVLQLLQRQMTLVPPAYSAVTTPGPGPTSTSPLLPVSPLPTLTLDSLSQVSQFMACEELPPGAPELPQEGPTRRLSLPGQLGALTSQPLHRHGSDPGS

The test addresses human ether-à-go-go-related gene (hERG) potassium channel (human, UniProt Q12809). Briefly: primary screen, population patch clamp on CHO cells stably expressing hERG; higher = less effect of the substance.
Turning to `Cc1ccc(OCC(=O)N/N=C\c2cccn2C)c([N+](=O)[O-])c1`, the “hERG current change (%, negative = inhibition) at 10uM” value is -8.65%. The result for `CCS(=O)(=O)N1CCN(Cc2ccccc2OC)CC1.O=C(O)C(=O)O` reads 11.7%. To `CN1C(C(=O)NCc2cccc(C(F)(F)F)c2)CC2Cn3c(nc4ccccc43)C21` (stereo not shown) belongs -47.4%; to `COc1ccc(S(=O)(=O)N2CCCN(CC(=O)Nc3ccc4c(c3)OCO4)CC2)cc1`, -61.5%. To `Br.N=c1n(CCN2CCOCC2)c2ccccc2n1Cc1ccccc1Br` belongs -72.9%; to `CC(C)(C)c1ccc(C(=O)N2CCC(C(=O)NC3CCCCCC3)CC2)cc1`, -40%; to `Cn1c(=O)n(Cc2ccccc2Br)c2ccccc21`, -10.3%.

On to `CC1(C)CC(=O)C=C(NC2=CC3OC(c4ccccc4)OCC3OC2=O)C1` (stereo not shown), for which the “hERG current change (%, negative = inhibition) at 10uM” value is -0.196%. Turning to `Cc1c(NC(=O)C(C)n2cc([N+](=O)[O-])cn2)c(=O)n(-c2ccccc2)n1C` (stereo not shown), the “hERG current change (%, negative = inhibition) at 10uM” value is on record as 19.4%. To `COc1ccc(S(=O)(=O)Nc2ccc(Nc3ccccc3)cc2)cc1` belongs 5.15%; to `C#CCOCCOCCOCCNc1nc(N2CCN(C(=O)[C@H]([C@@H](C)CC)n3cc([C@@H](N)CO)nn3)CC2)nc(N2CCN(C(=O)[C@H]([C@@H](C)CC)n3cc([C@@H](N)CC(C)C)nn3)CC2)n1.Cl`, 7.34%. To `CC(C)C(NC(=O)COc1ccc2ccccc2c1)C(=O)N/N=C/C=C/c1ccccc1` (stereo not shown) belongs 14.8%.

In the case of `COc1ccc(-n2nc3c(c2NC(=O)c2cc(Br)ccc2Cl)CS(=O)C3)cc1` (stereo not shown), the “hERG current change (%, negative = inhibition) at 10uM” value is on record as -43.4%.

In the case of `CCOC(=O)c1ccc(NC(=S)N2CCCC(C)C2)cc1` (stereo not shown), the “hERG current change (%, negative = inhibition) at 10uM” value is -28.4%. To `O=C(CCc1nnc(-c2ccsc2)o1)NCc1ccccc1OC(F)(F)F` belongs 3.76%; to `Cc1ccc(Cn2c(=N)c(C(=O)NCc3ccco3)cc3c(=O)n4ccccc4nc32)cc1`, -79.8%; to `N#Cc1nc(-c2ccc(OCc3ccccc3)cc2)oc1NCCCn1ccnc1`, -1.96%. For `CCN(CC)CCN(C(=O)C1=COCCO1)c1nc2cc(C)cc(C)c2s1.Cl`, the “hERG current change (%, negative = inhibition) at 10uM” value is recorded as -69%. To `COc1cc(O)c(C(CC(=O)N2CCOCC2)c2ccc3c(c2)OCO3)c(OC)c1` (stereo not shown) belongs 7.98%.

With `COc1ccc(CCn2c(=N)c(C(=O)NCC3CCCO3)cc3c(=O)n4cccc(C)c4nc32)cc1OC` (stereo not shown), the “hERG current change (%, negative = inhibition) at 10uM” value is on record as -80.9%. On to `CN(C)CCN(C(=O)c1ccc(S(=O)(=O)N(C)CC2CCCO2)cc1)c1nc2cc3c(cc2s1)OCO3.Cl` (stereo not shown), for which the “hERG current change (%, negative = inhibition) at 10uM” value is reported as -43.2%.

For `Cc1ccc(S(=O)(=O)C2(C(=O)Nc3cccc(F)c3)CC2)cc1`, the “hERG current change (%, negative = inhibition) at 10uM” value was 0.141%.

For the compound `CCCCNC(=O)CCSc1ccc(C)cc1`, the “hERG current change (%, negative = inhibition) at 10uM” value is given as -2.9%.

Consider `COc1cccc(N2CCN(c3ccc4nnc(CCC(=O)Nc5ccccc5OC)n4n3)CC2)c1`, for which the “hERG current change (%, negative = inhibition) at 10uM” value is -62.6%. For `CC1CN(CC(O)COc2ccc(C(=O)c3ccccc3)cc2)CC(C)O1` (stereo not shown), the “hERG current change (%, negative = inhibition) at 10uM” value is -63.3%.

For `c1ccc(SCc2cn3cccnc3n2)nc1`, the “hERG current change (%, negative = inhibition) at 10uM” value came out at 15.1%. The result for `CCCCn1c(=S)[nH]c2ccccc2c1=O` reads 13.7%; that for `COCCC(=O)N1CCC(n2nccc2NC(=O)CCc2ccccc2)CC1`, 14.2%; that for `COc1cc(C(=O)NCC(=O)N2CC=C(c3ccccc3)CC2)cc(OC)c1OC`, -51.2%. On to `COc1ccc(N2CCN(CCCNC(=O)CN3CCN(Cc4ccccc4C)C3=O)CC2)cc1`, for which the “hERG current change (%, negative = inhibition) at 10uM” value is -46.5%. In the case of `CN(NC1OC(=O)c2ccccc21)c1ccc(C(F)(F)F)cc1[N+](=O)[O-]` (stereo not shown), the “hERG current change (%, negative = inhibition) at 10uM” value is 34.2%. To `Cl.N=c1c2c(n(Cc3ccc(Cl)c(Cl)c3)c3c1CCC3)CCCC2` belongs -15.8%; to `CCN(CC1COc2ccccc2O1)C(=O)CN1C(=O)NC(C)(c2ccc(C)cc2)C1=O` (stereo not shown), -28.8%; to `COc1ccc(C2CC(c3ccc(Br)cc3)=NN2C(=O)CCC(=O)O)cc1OC` (stereo not shown), 9.97%. To `CCn1c(SCc2nnc(-c3ccccc3)o2)nnc1-c1ccc(S(=O)(=O)N2CCCC2)cc1` belongs -34.6%; to `O=c1c2ccccc2nnn1CSc1nnc(-c2cccs2)n1Cc1ccccc1`, -62.6%; to `CCCCCCN1C2=NCCCN2c2ccccc21.Cl`, -78.3%. As for `CCCN1C2CCCC1CC(NC(=O)c1ccc(OC)cc1)C2` (stereo not shown), the “hERG current change (%, negative = inhibition) at 10uM” value came to -30.1%.

In the case of `O=C(COc1cc2oc(=O)c3c(c2cc1Cl)CCC3)NCC1CCC(C(=O)O)CC1` (stereo not shown), the “hERG current change (%, negative = inhibition) at 10uM” value is on record as 5.36%.

Regarding `COc1ccc(CCN(C)C(=O)c2ccc(C)c(S(=O)(=O)N3CCCCC3)c2)cc1OC`, the “hERG current change (%, negative = inhibition) at 10uM” value is -20.9%.

For the compound `O=C(CSc1nnc(COc2ccc(Cl)cc2)o1)NC1CC2CCC1C2` (stereo not shown), the “hERG current change (%, negative = inhibition) at 10uM” value is 11.5%. To `Cc1ccc2[nH]c3c(Cl)ncnc3c2c1` belongs 5.18%; to `CCCc1nn(C)c2c1C(c1ccncc1)C(C#N)=C(N)O2` (stereo not shown), 15.4%. To `COc1ccc(N2CCN(C(=O)CCN3C(=O)C4C5C=CC(C5)C4C3=O)CC2)cc1` (stereo not shown) belongs -0.214%. As to `O=C(N/C(=C/c1ccc2c(c1)OCO2)C(=O)N1CCOCC1)c1cccs1`, the “hERG current change (%, negative = inhibition) at 10uM” value is reported as 9.12%. For the compound `COc1ccc(-c2cn(-c3ccc(Br)cc3)c3[n+]2CCS3)cc1.[Br-]`, the “hERG current change (%, negative = inhibition) at 10uM” value is on record as -66.7%. The result for `CCOC(=O)Cc1csc(NC(=O)Cc2ccc(C)cc2)n1` reads -18%; that for `CCOC(=O)C1C(=O)C=C(c2ccc(C)cc2)CC1c1ccco1` (stereo not shown), 5.34%; that for `CN1c2ccsc2/C(=N/NC(=O)c2c(F)cccc2F)CS1(=O)=O`, 4.31%. The result for `Cc1ccc(C(=O)NCc2n[nH]c(=S)n2-c2ccccc2)cc1[N+](=O)[O-]` reads 7.76%. Take `CC(C)Cn1c(N)c(C(=O)CSc2ncccn2)c(=O)n(C)c1=O`: the “hERG current change (%, negative = inhibition) at 10uM” value was found to be 6.81%. In the case of `CCOc1ccc(OCC(O)CN2CCc3ccccc3C2)cc1.Cl` (stereo not shown), the “hERG current change (%, negative = inhibition) at 10uM” value was -66.3%. For `Cc1cccc(C2Nc3ccccc3C(=O)N2c2ccccc2)n1` (stereo not shown), the “hERG current change (%, negative = inhibition) at 10uM” value is given as 4.41%.

`CC(C)(C)NC(=O)CN(C(=O)C1CSC(=O)C1)c1ccccc1F` (stereo not shown): the “hERG current change (%, negative = inhibition) at 10uM” value is -0.923%.

Consider `Cc1cc(Oc2ccc(=O)n(C)n2)nc(SCc2ccccc2)n1`, for which the “hERG current change (%, negative = inhibition) at 10uM” value was 25.7%.

For `Cc1cc(C)cc(NC(=S)NCc2ccc(S(N)(=O)=O)cc2)c1`, the “hERG current change (%, negative = inhibition) at 10uM” value stood at 8.2%. With `CCOC(=O)c1ccc2c(c1)n(CC)c(/C=C/N(C)c1ccccc1)[n+]2CC.[I-]`, the “hERG current change (%, negative = inhibition) at 10uM” value is listed as -74.3%. For `CC(=O)N1CCN(c2ccc(NC(=O)c3ccc4c(c3)OCCO4)cc2Cl)CC1`, the “hERG current change (%, negative = inhibition) at 10uM” value is given as -64.7%. The result for `Cc1ccc(C)c(S(=O)(=O)N2CCN(CC(=O)Nc3ccc([N+](=O)[O-])cc3)CC2)c1` reads -40.7%; that for `O=C(N/C(=C\c1ccc2c(c1)OCO2)C(=O)N1CCOCC1)c1cccs1`, -42.8%. The result for `C#CCOc1ccc(/C=C2/C(=O)N(c3cccc(C(=O)O)c3)N=C2C)cc1OC` reads -2.13%; that for `CCCn1c2ccc(C)cc2c2nnc(SCCN3CCOCC3)nc21`, -32.5%. The result for `CCN(CC(=O)NCc1ccc(Cl)cc1)C(=O)CN1C(=O)NC(CC)(c2ccccc2)C1=O` (stereo not shown) reads -6.03%; that for `Cc1nc2ccccc2n1C1CCN(Cc2nnnn2CCc2ccccc2)CC1.Cl`, -68.6%; that for `O=C(Cn1cncn1)N/N=C/c1cccc2ccccc12`, -4.06%.

Regarding `CC(C)N1CCC(N2CCN(CCCc3ccccc3)CC2CCO)CC1` (stereo not shown), the “hERG current change (%, negative = inhibition) at 10uM” value was 10.1%. The result for `CCc1cccc(Nc2cc(C)nc3nc(C)nn23)c1` reads -25.3%; that for `Cc1[nH]c(C)c(S(=O)(=O)Nc2ccc(OC(F)(F)F)cc2)c1C(=O)N1CCCCC1`, -7.79%.

`COC(=O)C1CCN(C(=O)c2sc3nc(-c4ccc(F)cc4)cn3c2C)CC1`: the “hERG current change (%, negative = inhibition) at 10uM” value is given as -59.5%. To `COC(=O)c1cccnc1-n1c(=O)c2cccnc2n(Cc2ccc(Cl)cc2)c1=O` belongs -26.6%; to `Cn1ccnc1/C(=N\NC(=O)c1ccc(O)cc1)c1cccc([N+](=O)[O-])c1`, -22.7%. To `CC(Oc1ccccc1Cl)C(=O)Nc1ccc(S(=O)(=O)Nc2nccs2)cc1` (stereo not shown) belongs -0.857%.

As for `Cc1c(CN2CCC(CO)(CCOc3ccccc3)CC2)c(=O)n(-c2ccccc2)n1C`, the “hERG current change (%, negative = inhibition) at 10uM” value is -5.7%. For `CCN(CC)S(=O)(=O)c1ccc(-c2cn3ccc(C)cc3n2)cc1`, the “hERG current change (%, negative = inhibition) at 10uM” value is listed as 7.52%. Regarding `O=C1CC(NS(=O)(=O)c2ccc([N+](=O)[O-])cc2)CN1c1ccc(Cl)cc1` (stereo not shown), the “hERG current change (%, negative = inhibition) at 10uM” value is recorded as -66.6%.

With `Cc1cc2n(n1)C(c1sccc1C)Nc1ccccc1-2` (stereo not shown), the “hERG current change (%, negative = inhibition) at 10uM” value was -15.9%.

Turning to `COc1ccc(CCn2c(N)c(C#N)c3nc4ccccc4nc32)cc1OC`, the “hERG current change (%, negative = inhibition) at 10uM” value stood at 4.14%. To `COc1cccc(-c2ncc3ccccn23)c1.O=C(O)C(=O)O` belongs -5%.

Turning to `CN1CCN(Cc2nc3c(c(=O)[nH]c(=O)n3C)n2CCc2ccccc2)CC1`, the “hERG current change (%, negative = inhibition) at 10uM” value is listed as -28.1%. The result for `CCCn1c2ccccc2c2cnn(CC(=O)NC3CCCCC3)c(=O)c21` reads 2.23%; that for `CCCCn1cnc2sc3c(c2c1=N)CCCC3`, -52.1%. For the compound `CCOc1cc(C(=O)OC(C)C(=O)Nc2ccc(S(N)(=O)=O)cc2)ccc1OCC(=O)N1CCOCC1` (stereo not shown), the “hERG current change (%, negative = inhibition) at 10uM” value is -5.65%. Consider `COc1ccc(-n2ncc3c2CC(C)(C)CC3NC(=O)CCC2=NNC(=O)CC2)cc1` (stereo not shown), for which the “hERG current change (%, negative = inhibition) at 10uM” value is reported as 15.8%. Take `Cc1cc(C)n2cc(CSc3ccc(Br)cc3)nc2n1`: the “hERG current change (%, negative = inhibition) at 10uM” value is on record as -63.8%. As for `Fc1ccc(NC(=S)N/N=C/c2cccc(Br)c2)c(F)c1`, the “hERG current change (%, negative = inhibition) at 10uM” value is listed as 3.9%.

The values are drawn from article PMC4336329 (PLoS ONE, 2015).
